In PubChem BioAssay AID504577 (NMMLSC, 2011) one finds response data, which are given here for 92 molecules.

Screen size: about 350,000 compounds; about 1,300 (0.37%) were called active. Rule as the data show it: active = response mostly above about 7.3% (no sharp cut-off); inactive = mostly below about 5.4%. This excerpt belongs to a sample that is enriched for actives.

The assay in a line: regulators of yeast V-ATPase proton pumping, primary screen, pHLuorin cytosolic pH fluorescence (AID 504577). Also: actives read high. To be noted: S. cerevisiae, at 10 µM, hits give high values.
On to `Cc1ccc(C2=NN(C)c3nc4ccccc4n3C2)cc1`, for which the response was 0.17% (inactive). Take `CCOc1nc(OCC)nc(-n2cc(-c3ccccc3)nn2)n1`: the response is 0.96% (inactive).

Regarding `Cc1ccc(S(=O)(=O)Nc2ccc3c(c2)C(=O)N([C@H](C)CO)C[C@@H](C)[C@@H](CN(C)C(=O)Nc2cccc4ccccc24)O3)cc1`, the response is -0.92% (inactive). For the molecule `COc1ccc(C(=O)N(Cc2ccccc2)c2ccc(C)cc2)cc1S(=O)(=O)N1CCOCC1`, the response is 7.49% (active). Next, `COc1cccc(C(=O)Oc2cc(C)[nH]c(=O)c2[N+](=O)[O-])c1`: 0.78% (inactive); `COC(=O)c1c(NC(=O)COc2ccc(Cl)cc2Cl)sc2c1CC(C)(C)NC2(C)C`: 4.61% (inactive).

Turning to `O=C(C1=C[C@H](c2coc3ccccc3c2=O)C[C@H](OCc2ccc(CO)cc2)O1)N1CCN(Cc2ccccc2)CC1`, the response is 2.61% (inactive). `COc1ccccc1CNC(=O)COC(=O)c1sc(C)nc1C`: the response is 9.53% (active). Next, `O=C(OCCOc1ccccc1Cl)c1cc(S(=O)(=O)N2CCCCC2)ccc1N1CCOCC1`: -0.35% (inactive). As to `Cc1csc(NC(=O)c2ccc(-c3ccc(Cl)cc3Cl)o2)n1`, the response was -2.59% (inactive). For `O=C(O/N=C(/c1ccccc1)c1ccncc1)c1ccccc1[N+](=O)[O-]`, the response is 11.6% (active). The figure for `Cc1cc(C(=O)NC2CCN(Cc3ccccc3)CC2)n[nH]1` is 4.4% (inactive). Next, `C[C@@H](O)c1nc2ccccc2n1N`: 0.82% (inactive); `O=C(COc1cc2oc(=O)c3c(c2cc1Cl)CCC3)NCCCN1CCOCC1`: 9.9% (active).

With `CCOC(=O)/C(C#N)=C/c1ccc(N2CCN(Cc3ccccc3)CC2)cc1`, the response is 5.08% (inactive). With `COc1ccc(/C=C2/C(=O)N(c3ccccc3)N=C2C)c(OC)c1`, the response was -0.07% (inactive). As for `CCCc1cc(=O)[nH]c(SCc2ccc(C#N)cc2)n1`, the response is 11.9% (active).

For `O=C1OCC2=C1C(c1ccccc1)CC(=O)N2c1cccc(F)c1` (configuration not stated), the response was 18.5% (active). As to `CCCn1c(C(C)Nc2nc(-c3ccc(C)cc3)cs2)nc2cc(Cl)c(N3CCCCC3)cc21` (configuration not stated), the response is -1.24% (inactive).

For the molecule `CC(=O)Nc1c2c(nn1-c1ccc(C)cc1C)CS(=O)C2` (configuration not stated), the response is -4.1% (inactive). Next, `C#CCN(C[C@@H]1[C@@H](OC(=O)NC2CC2)[C@@H](OC(=O)NC2CC2)Cn2c(=O)ccc(=O)n21)S(=O)(=O)c1ccc(C)cc1`: -0.61% (inactive); `CN(C)CCN=c1cc(-c2ccccc2)oc2ccc(Cl)cc12`: 1.09% (inactive).

On to `CNC(=O)c1csc(Cc2c(Cl)sc3ccc(Cl)cc23)n1`, for which the response was 12.4% (active). Consider `O=C(O)CCc1cccnc1`, for which the response was -0.98% (inactive). The figure for `Cc1cc(=O)c2ccc(NC(=O)c3ccccc3)cc2[nH]1` is 8.54% (active); for `C=CCOC(=O)N1CCC2CC1c1cc(-c3ccc(OC)cc3)ccc12` (configuration not stated) it is -1.16% (inactive); for `COCCNc1cc(NCCOC)c([N+](=O)[O-])cc1[N+](=O)[O-]` it is 2.79% (inactive). Turning to `COCCN1C2=C(COC(C)(C)C2)C(=S)NC1c1ccccc1` (configuration not stated), the response was 1.2% (inactive).

Regarding `Cc1ccccc1CS(=O)(=O)CC1(O)CCN(C(=O)c2cccc(C(F)(F)F)c2)CC1`, the response was -0.64% (inactive).

In the case of `COC(=O)c1cc(Oc2ccc(S(=O)(=O)N3CCOCC3)cc2[N+](=O)[O-])cc(C(=O)OC)c1`, the response was 13.9% (active). Take `Cc1ccc(NC(=O)CSc2sc3c(O)cc(=O)[nH]c3c2C#N)cc1C`: the response was 2.04% (inactive). In the case of `COC(=O)Nc1ccc(S(=O)(=O)N2CCN(CCN3C(=O)C4C5C=CC(C5)C4C3=O)CC2)cc1` (configuration not stated), the response is 1.48% (inactive). In the case of `COCCN(Cc1ccccc1)C(=O)Cc1ccc(S(=O)(=O)N2CCOCC2)s1`, the response was 0.76% (inactive). As for `O=C(NC1CCN(Cc2ccccc2)CC1)c1ccc(Oc2cc(Cl)cc(Cl)c2)o1`, the response was 0.98% (inactive). Consider `CCC(C(=O)OC)n1cnc2scc(-c3ccc(C)cc3)c2c1=O` (configuration not stated), for which the response is -4.95% (inactive). Next, `COc1ccc(N2CCN(C(=O)CCNC(=O)c3ccc(Br)cc3)CC2)cc1`: -3.69% (inactive). Next, `COc1ccc(/C=N/NC(=O)Cn2cc(C(F)(F)F)ccc2=O)cc1`: -4.67% (inactive). With `CC1=NOC(=O)/C1=C\c1ccccc1`, the response is 17.2% (active).

On to `COc1cc2c(cc1/C=C1/NC(=O)N(c3ccccc3)C1=O)OCO2`, for which the response is 11.3% (active). With `C/C(=C/c1ccccc1)C(=O)N1CCN(c2ccccc2)CC1`, the response is 1.8% (inactive).

On to `Cc1sc2ncnc(N3CCC(C(=O)Nc4nc5ccc(Cl)cc5s4)CC3)c2c1C`, for which the response was 0.27% (inactive).

`COc1cc(/C=C2/C(=O)ON=C2C)ccc1OCc1ccccc1F`: the response was 2.69% (inactive).

As to `O=C1C=C(c2ccc(Cl)cc2)C(=O)N1Nc1ccccc1`, the response is 11.6% (active). Turning to `COc1ccc(NC(=O)CSc2ncnc3[nH]ncc23)cc1`, the response was 8.67% (inactive). Next, `CC1(C)C/C(=C(/C#N)C(N)=O)CCO1`: -3.69% (inactive).

On to `Cc1cccc2c1cnn2C(=O)CCC(=O)NC1CCCCC1`, for which the response is -0.13% (inactive). The figure for `Cc1cc(=O)[nH]c(SCc2ccc(Cl)cc2)n1` is -0.98% (inactive); for `Cc1nc2ccccc2c(=O)n1-c1ccc(F)c(NC(=O)c2cccs2)c1` it is -7.41% (inactive); for `N#CC(C(N)=O)=C1CCC2(CC1)OCCCCO2` it is 18.9% (active). Consider `COCCNc1nc2nonc2nc1N(C)Cc1ccc(C)cc1`, for which the response is -1.45% (inactive).

Regarding `CCCC[C@@H]1CN=C(N)N1CCc1cccc(F)c1`, the response is 0.99% (inactive). For the molecule `Cc1cc(OC(C)C(=O)Nc2ccc(S(=O)(=O)Nc3onc(C)c3C)cc2)cc(C)c1Cl` (configuration not stated), the response was -1.29% (inactive). Consider `O=C(NCC1CCCCC1)c1cc(S(=O)(=O)N2CCCCC2)ccc1N1CCOCC1`, for which the response was 11.1% (active). The figure for `COC(=O)Nc1ccc(S(=O)(=O)Nc2cc(OC)nc(OC)n2)cc1` is 4.02% (inactive); for `C/C(CC(=O)N1CCN(C=O)CC1)=N\NC(=O)c1ccc(Br)cc1` it is 1.52% (inactive); for `O=C(c1ccc(Cn2cc([N+](=O)[O-])cn2)o1)N1CCCC1` it is -2.73% (inactive). Take `CCOc1ccc(C(=O)CCC(=O)NC2=NCCS2)cc1`: the response is 13.1% (active).

As for `Cc1nccc(-c2ccc(-n3c(C)ccc3C)cc2)n1`, the response is -1.42% (inactive).

As to `Cc1c(Cl)cccc1NC(=O)[C@@]1(CC(=O)O)CC(/C=C/c2ccccc2)=NO1`, the response is -1.98% (inactive). On to `OC(COc1ccccc1)CN1CCN(c2cccc(Cl)c2)CC1` (configuration not stated), for which the response was -2.02% (inactive).

On to `Cc1ccc(NC(=O)NC(=O)c2ccccc2)cc1F`, for which the response was -0.67% (inactive). The figure for `COc1ccc(S(=O)(=O)N2CCC(C(=O)OCC(=O)c3ccccc3)CC2)cc1[N+](=O)[O-]` is -4.5% (inactive). As for `COc1ccc(S(=O)(=O)N2CCCCC2)cc1NC(=O)C1CC(=O)N(c2ccc3c(c2)OCCO3)C1` (configuration not stated), the response was -6.01% (inactive). Take `Cc1cc(=O)[nH]c(Nc2cccc(Br)c2)n1`: the response was -2.7% (inactive). `CCCCN=C1N/C(=C\c2ccco2)C(=O)N1c1ccccc1`: the response was 2.17% (inactive). As to `COC(=O)c1c(NC(=O)CN2CCN(S(=O)(=O)c3ccccc3[N+](=O)[O-])CC2)sc2c1CCC(C)C2` (configuration not stated), the response was -0.77% (inactive).

Take `CCOc1cc(C(=O)N(Cc2ccccc2)c2ccc(C)cc2)ccc1OCC(=O)N1CCOCC1`: the response is -0.49% (inactive). Turning to `COc1ccc(N2CCN(C(=O)CNC(=O)c3ccc(Br)o3)CC2)cc1`, the response is 4.07% (inactive). Next, `CC(C)CCN1C(=O)c2ccc(C(=O)Nc3cccc(S(N)(=O)=O)c3)cc2C1=O`: 14.3% (active).

`CN1CCN(S(=O)(=O)c2cccc(C(=O)Nc3cccc(S(N)(=O)=O)c3)c2)CC1`: the response is 0.8% (inactive).

For the molecule `CC(C)(C)C(=O)COC(=O)c1cc(S(=O)(=O)N2CCCCC2)ccc1N1CCOCC1`, the response was 5.71% (inactive). Take `Cc1nnsc1C(=O)N/N=C/c1cccc(C(F)(F)F)c1`: the response is 3.26% (inactive). As to `CN(C)S(=O)(=O)c1cc(C(=O)Nc2ccn(C)n2)c(Cl)cc1Cl`, the response was -0.21% (inactive). For the molecule `C/C(=C/C(=O)N1CCN(C)CC1)C(=O)O`, the response is -2.99% (inactive). As for `O=C(CC(n1cncn1)C(Cl)(Cl)Cl)c1ccc([N+](=O)[O-])cc1` (configuration not stated), the response is 4.51% (inactive). Next, `CCOC(=O)C1CCN(C(=O)Nc2ccc(Cl)cc2)CC1`: 0.2% (inactive). As to `CCOC(=O)CNC(=O)CSc1nnc(COc2ccc(Cl)cc2)n1CC`, the response is 17.5% (active).

As to `COC(=O)c1cc(S(=O)(=O)N2CCN(c3cc(C)ccc3C)CC2)c[nH]1`, the response is -1.19% (inactive). In the case of `COc1ccccc1CNC(=O)COC(=O)c1cccs1`, the response was -4.49% (inactive). In the case of `CN(CC(=O)NCC(c1ccccc1)N1CCCC1)S(=O)(=O)c1ccc(Cl)cc1` (configuration not stated), the response is -3.93% (inactive). On to `CC(C)[C@@H](C(=O)O)N(Cc1cccc(CN([C@H](C(=O)O)C(C)C)S(C)(=O)=O)c1)S(C)(=O)=O`, for which the response is 2.56% (inactive). With `CC(C)=CCCC1(C)C=Cc2c(ccc3c2[nH]c2cc(O)c(C)cc23)O1` (configuration not stated), the response was -1.63% (inactive). Regarding `O=C1c2ccccc2C(=O)N1CCCCCCN1C(=O)c2ccccc2C1=O`, the response is 9.59% (active).

On to `CCN(Cc1ccccc1)C(=O)Cc1ccc(OC)c(S(=O)(=O)N2CCOCC2)c1`, for which the response was -1.28% (inactive). `COc1ccc(NS(=O)(=O)c2ccc(F)cc2F)cn1`: the response is -2.01% (inactive).

With `COc1ccc(CC(=O)Nc2c3c(nn2-c2cccc(Cl)c2)CS(=O)C3)cc1` (configuration not stated), the response was 5.74% (inactive). With `COC(=O)c1ccc(/C=C2/C(=O)Oc3ccccc32)cc1`, the response was -0.46% (inactive). Next, `CCn1c(COc2ccccc2)nnc1SCC(=O)Nc1ccc2c(c1)OCCO2`: -3.48% (inactive); `COc1ccc2nc(N3C(=O)C(O)=C(C(=O)c4ccco4)C3c3ccco3)sc2c1` (configuration not stated): -1.37% (inactive); `CCOC(=O)c1c(-c2ccc(-c3ccccc3)cc2)csc1NC(=O)CCC(=O)O`: -1.32% (inactive). The figure for `Cc1ccc2c(cnn2C(=O)CCC(=O)NC2CCCC2)c1` is 16.8% (active); for `CSCc1nnc(NC(=O)c2ccc(S(=O)(=O)N3CCCCC3C)cc2)o1` (configuration not stated) it is -2.27% (inactive).
